Compound activity: PubChem, National Center for Advancing Translational Sciences (NCATS)
Sampled rows, rich in hits. Any-hit rate of the full collection: about 7.9%.
KB-3-1 tox: kills parental KB-3-1 adenocarcinoma cells | Potency, µM (highest dose often 46.1 µM), usual class: cytotoxic | KB-3-1 viability, CellTiter-Glo ATP luminescence, 72 h | AID 1347075 | hit rate 1.4% among 400,000; also: % is scaled to controls: 0 for no effect and ±100 for the full control effect; nearly all actives have a fitted effect of over 60% in size
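Cytotoxicity in the drug-sensitive parental line KB-3-1 was scored as loss of CellTiter-Glo luminescence following 72 h incubation with compound. Values come from curve fitting of normalized concentration-response data.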
SW480 rerep: DNA re-replication induction in SW480 cells; SW480 DNA re-replication, Hoechst DNA content imaging, 48 h; hit rate 1.8% among 340,000; AID 624297; Potency, µM (titrated, usually from 46.1 µM), inactives show at the top dose re-replication activation, most hits filed as activators; also: % of control where 0% means no effect; nearly all actives have a fitted effect of over 55% in size
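Compounds, transferred as 23 nL by pin tool, were incubated with cells for 48 hr; DNA content per nucleus was then quantified by Hoechst staining and fluorescence plate imaging.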
KB-V1 MDR tox: kills drug-selected multidrug resistant KB-V1 cells; AID 1347076; Potency, µM (top dose mostly 46.1 µM), most hits filed as cytotoxic; hit rate 3.4% among 400,000; KB-V1 MDR cells viability, CellTiter-Glo, 72 h; also: % is scaled to controls: 0 for no effect and ±100 for the full control effect; nearly all actives have a fitted effect of over 60% in size
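Potencies derive from concentration-effect curves fitted to normalized luminescence (CellTiter-Glo) of KB-V1 cells treated for 72 h at 37 degrees C in phenol-red-free DMEM containing 10% FBS.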
HT1080 IDH1KD tx: HT-1080 IDH1 knockdown cell toxicity (counter line); hit rate 2% among 360,000; HT-1080 IDH1 knockdown viability, ATP luminescence, 48 h; Potency, µM (top dose mostly 46.1 µM), for the others: at the top dose activity, negative = toxicity, usual class: cytotoxic;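 also: 0% = DMSO wells and -100% = cell-free medium wells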
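Assay cells: HT-1080 with IDH1 knockdown, 750 per well, RPMI/5% FBS. Exposure: 48 h at 37 °C following 2 h pre-incubation. Read: CellTiter-Glo luminescence; fitted concentration-response, curve class assigned.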
MCF10A rereplic: DNA re-replication induction in MCF 10a cells | MCF 10A DNA re-replication, Hoechst nuclear intensity, 48 h | Potency, µM (top dose mostly 46.1 µM), for the others: top-dose activity, positive = re-replication, hits mostly activators | hit rate 2.9% among 350,000 | AID 624296; also: % of control where 0% means no effect; nearly all actives have a fitted effect of over 50% in size
HT1080NT lethal: kills 2HG-producing HT-1080-NT fibrosarcoma cells | HT-1080-NT fibrosarcoma viability, CellTiter-Glo ATP luminescence, 48 h | Potency, µM (doses to about 46.1 µM), without a hit: at the highest dose activity, negative = less viability, most hits filed as cytotoxic | hit rate 1.6% among 360,000 | AID 686970;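 also: NT is the 2HG producing partner of a matched IDH1 knockdown line; 0% = DMSO-treated cells and -100% = media-only wells without cells; nearly all actives have a fitted effect of over 55% in size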
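Fibrosarcoma NT cells, 750 per well in 5% FBS RPMI, were exposed to compound for 48 hours. Viability: CellTiter-Glo luminescence.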
An asterisk follows results filed as active; i = inactive; ? = inconclusive; . = not tested or not shown. Calls follow the shape of the dose curve; as a rule, active = well fitted curve in the direction sought with a large enough effect; inconclusive = small, poorly fitted or top-dose-only effect, or another doubt; inactive = no such curve, though single readings can be large; an effect the other way counts as inactive or inconclusive. Potency is read from the fitted curve at half-maximal effect.

SMILES | KB-3-1 tox | SW480 rerep | KB-V1 MDR tox | HT1080 IDH1KD tx | MCF10A rereplic | HT1080NT lethal
CC(=O)Nc1ccc(C2Sc3ccccc3NC3=C2C(=O)c2ccccc23)cc1 (centres undefined) | i | . | i | . | . | .
CC(=O)[C@@]1(O)C(C)CC2C3C=C(C)C4=Cc5c(cnn5-c5ccccc5)C[C@]4(C)C3C(O)C[C@@]21C (some centres undefined) | ? | 8.2µM* | ? | 21µM* | 15µM* | 4.6µM*
O=C(NCc1ccccc1)c1c2c(nc3ccccc13)C(=O)N(C1CCCCC1)C2 | i | . | i | . | . | .
O=C(NCC(c1ccco1)N1CCc2ccccc21)C(=O)Nc1ccccc1F (centres undefined) | 15µM* | ? | 16µM* | -18% | ? | -3%
CCOc1ccccc1C1CC(=O)Oc2c1c(=O)n(C)c1ccccc21 (centres undefined) | i | . | i | . | . | .
O=C(CSCc1ccc([N+](=O)[O-])cc1)NC1CC1 | i | -4% | i | 18% | 6% | 9%
O=C(CCCN1C(=O)/C(=C/c2ccccc2)SC1=S)NCCCn1ccnc1 | ? | -4% | i | -7% | ? | -5%
Cc1cccc(CSCCNC(=O)C2CCN(S(=O)(=O)Cc3ccccc3)CC2)c1 | i | . | i | . | . | .
O=C(Nc1ccc(C(F)(F)F)cc1)C1CCCN(S(=O)(=O)c2cccc3cccnc23)C1 (centres undefined) | i | . | i | . | . | .
CC1CC1C(=O)Nc1nc(-c2ccc(Cl)s2)cs1 (centres undefined) | ? | 4% | 13µM* | -20% | 10% | -24%
C=CCOc1ccccc1C(=O)/C=C1/C(=O)Nc2ccccc21 | ? | ? | i | ? | 3.7µM* | ?
CC(C)C(=O)Nc1ncc(Cc2ccccc2Cl)s1 | i | 0% | i | -15% | 3% | -1%
CCOC(=O)C(C)Oc1cccc2c(=O)n(CC(=O)NCc3ccco3)ccc12 (centres undefined) | 0.73µM* | 1.3µM* | i | 1.6µM* | ? | ?
COc1cccc(OCCCn2cc(/C=C3/C(=N)N4C=C(C)SC4=NC3=O)c3ccccc32)c1 | i | 7% | i | ? | 8.2µM* | ?
COc1ccc(-n2nc3ccc(N)cc3n2)cc1 | i | . | i | -4% | . | -2%
Nc1nnc(SCC(=O)Nc2cccc(S(=O)(=O)N3CCCCC3)c2)s1 | i | ? | i | -4% | ? | -4%
CCc1n[nH]c(=S)n1/N=C/C(C)=C\c1ccccc1 | ? | 0% | 7.3µM* | 2% | 15% | 10%
CC(Sc1nnc(NC2CC2)s1)C(=O)Nc1ccc(N2CCOCC2)cc1 (centres undefined) | i | -7% | i | 13% | 4% | 0%
CC[n+]1c(/C=C2/C=C(C)CC(C)(C)C2)sc2ccc(OC)cc21 | 21µM* | ? | i | ? | 16µM* | 21µM*
COc1cc(OC)c(N(C)S(=O)(=O)c2cccc(C(=O)OCC(=O)c3c[nH]c4ccccc34)c2)cc1Cl | i | ? | ? | ? | 18% | -20%
CNc1nc2c(c(=O)n(C)c(=O)n2C)n1CCCc1ccccc1 | ? | -3% | 8.2µM* | -25% | 12% | -6%
CN(C)c1nc(N)nc(CSc2nnnn2-c2ccccc2)n1 | i | -14% | i | 4% | 22% | 11%
CCOC(=O)c1sc(NC(=O)CCN2CCN(C)CC2)c(C(=O)OCC)c1C | i | 23% | i | ? | 23% | 21µM*
Cc1cc(SCC#N)n2nc(C)c(-c3ccc(Cl)cc3)c2n1 | i | 1% | i | 8.9µM* | -7% | ?
Cc1ccccc1-n1c(SCC(=O)Nc2ccccc2Cl)nc2n[nH]c(C)c2c1=N | ? | -6% | i | ? | ? | ?
O=[N+]([O-])c1cccc(SSc2cccc([N+](=O)[O-])c2)c1 | i | 18µM* | i | 18µM* | ? | 18µM*
COc1ccccc1NS(=O)(=O)c1cccc(C(=O)N/N=C/c2ccc([N+](=O)[O-])o2)c1 | ? | 13µM* | ? | ? | 21µM* | ?
COC(=O)c1[nH]c2c(c1C)C(=O)CC(c1cccc(OC)c1)C2 (centres undefined) | ? | 0.73µM* | ? | 0.92µM* | ? | 0.73µM*
O=CC(=O)c1ccc(F)cc1 | i | . | i | . | . | .
